This passage reports INHIBITION results from ChEMBL document CHEMBL4513216, “Probing the Open Global Health Chemical Diversity Library for Multistage-Active Starting Points for Next-Generation Antimalarials” (ACS Infect Dis, 2020).

Each structure is given as a SMILES string. In all, about 65,000 compounds went through this assay and about 2,100 (3.2%) showed an effect of 50% or more. The median lay at about -52%. The sample holds strong results, similar compounds and a random draw of the others, so the mix is not that of the screen.

The assay relates to Plasmodium falciparum. In words: Screen against P. falciparum Asexual Blood Stage (ABS), at 5uM. In kind it is functional, Dd2. The note with it: tested at 5 uM.
As to `Fc1cccc(N2CCCC3(CN(Cc4ccncc4)CCO3)C2)c1` (centres undefined), the INHIBITION is listed as 38.4%.
For the compound `Cc1nn(C)c2nc(-c3ccccn3)nc(NCCC3CCCN3C)c12` (centres undefined), the INHIBITION is reported as -35.5%.
With `COc1ccc(CNCc2c(C(C)C)nn(C)c2OC)cn1` the figure was 60.8%; with `Cn1nc(C(=O)NCc2cccnc2)c2c1CCS(=O)(=O)C2`, -148%.
The same measure for `CCCc1cc(CNC2CCN(c3cc(C)nc(N)n3)CC2)on1`: -44.2%; for `Cn1nccc1CNC(=O)Nc1cc(C(F)(F)F)c[nH]c1=O`: -32.9%.
Consider `c1cn(Cc2ccc(N3CCCN(C4CCCC4)CC3)nc2)cn1`, for which the INHIBITION was -80%.
As to `CC(C)c1nnc(CN2CCc3ccc(S(N)(=O)=O)cc32)o1`, the INHIBITION is -105%.
Turning to `Cn1nc(CN2CCCN(C3CCCC3)CC2)c2c(Cl)cccc21`, the INHIBITION was 68.9%.
As to `COc1ccc(C2CCCN2C(=O)NCCn2ccnc2)cc1OC` (centres undefined), the INHIBITION is -189%.
Take `CN(C)CC(C)(C)Cn1cnc(-c2ccccc2)c1-c1cccc(O)c1`: the INHIBITION is reported as 50.9%.
Turning to `CC1=C[C@@H](CN2CCN(C)CC2)[C@H](C(C)C)C[C@H]1Cc1nnc(C)o1`, the INHIBITION was 16.4%.
As to `Cc1ccccc1C(=O)N1Cc2c(Cn3ccnc3)nn(C)c2C1`, the INHIBITION is -35.3%.
With `Fc1cccc(CNCC2OCCc3cn(CC4CCOCC4)nc32)c1` (centres undefined), the INHIBITION is listed as 17.8%.
For `Cn1cc(Cl)cc1C(=O)N1CCCN(Cc2cccs2)CC1`, the INHIBITION was -60.9%.
For the compound `OCC1CCC2(CC1)CN(Cc1ccsc1)Cc1ccccc1O2` (centres undefined), the INHIBITION is given as -50.7%.
For `Cc1cnn(CCNCc2ccc(OCc3ccccn3)cc2)c1`, the INHIBITION is reported as -12.3%.
Regarding `CCOC(=O)CCN(Cc1cccnc1)C(=O)c1cc(Cl)c[nH]1`, the INHIBITION is on record as -43.4%.
For the compound `COc1ccc2c(ccn2CC(=O)NC[C@@H]2CCCN3CCCC[C@H]23)c1`, the INHIBITION is -57.3%.
On to `CN(Cc1ccco1)[C@@H]1CN(Cc2nccn2C)[C@@H]2CCCO[C@H]12`, for which the INHIBITION was -23.8%.
`Cc1cnc(C(=O)N(CCN(C)C)Cc2ccc(Cl)cc2)cn1`: the INHIBITION is recorded as -35.7%.
`Cc1cc(NC(=O)CN2CCCC(Cn3nc(C)nc3C)C2)n(C)n1` (centres undefined): the INHIBITION came to 54.5%.
With `CN1CCCN(c2nccc(-c3cc(C(=O)O)ccn3)n2)CC1`, the INHIBITION is on record as -113%.
With `CCS(=O)(=O)N1CCC(C(=O)NC(Cc2ccsc2)c2nccs2)CC1` (centres undefined), the INHIBITION was -83.8%.
As for `CCNC(=O)COc1cc(CC)c2c(C)nn(-c3ccc(C)cc3)c2n1`, the INHIBITION is recorded as -21.1%.
Take `COc1ccccc1CN1CCCCC1c1n[nH]cc1-c1cc(C)no1` (centres undefined): the INHIBITION came out at 66.4%.
As for `Clc1cccc(CNc2cnn(CCN3CCCCC3)c2)c1`, the INHIBITION is recorded as 53.3%.
As to `c1cc(-c2cncnc2)cc(-c2ccn(CC3CCNC3)n2)c1` (centres undefined), the INHIBITION is reported as 13.9%.
With `COc1ccc(CCN2CCCC(CN(C)Cc3[nH]cnc3C)C2)cc1` (centres undefined), the INHIBITION was determined as -4.52%.
With `CCCNS(=O)(=O)Cc1ccc(Br)cc1` the figure was -14.1%.
Consider `Cc1oc(-c2cc(F)cc(F)c2)nc1CN1C[C@@H](C)NC[C@@H]1C`, for which the INHIBITION is 60.1%.
The same measure for `Cc1ccc2c(c1)OCCCC2NCc1nnc2n1CCCCC2` (centres undefined): -139%; for `Cc1cc(C)n(CC2CCCN2C(=O)c2c(C)noc2C)n1` (centres undefined): -97.8%; for `COCC1Cn2nnc(-c3cnn(C)c3)c2CN1Cc1ccc(C)s1` (centres undefined): -9.62%.
With `CCc1ccc(C2CC(=O)Nc3cc(OC)c(NS(C)(=O)=O)cc32)o1` (centres undefined), the INHIBITION is recorded as -121%.
The same measure for `NCC1CN(C(=O)c2cccc(-n3cccn3)c2)CCO1` (centres undefined): -21.2%; for `Clc1ccc(C(CNCc2ccncc2)n2cccn2)cc1` (centres undefined): -50.1%; for `COCCN1CCC(CNC(=O)C2(c3cccc(Cl)c3)CC2)C1` (centres undefined): -0.48%.
With `Cc1ccc(C(=O)N2C[C@@H]3[C@@H](C2)OCC(=O)N3Cc2cccnc2)o1` the figure was -84.3%.
Consider `Cc1cc(N2CCN(C(=O)c3cc(Cl)c[nH]3)CC2)nc(N)n1`, for which the INHIBITION was 69.8%.
In the case of `COCCN1C(=O)[C@]2(CC[C@@H]3CN(Cc4ccccc4F)C[C@@H]32)N=C1C`, the INHIBITION came to -37.9%.
Consider `COCCNc1nc(C2CCCC2)nc2c1CCNCC2`, for which the INHIBITION was 54.1%.
With `c1nc2n(c1CN1CCCC1)CCN(C1CCOCC1)CC2` the figure was -7.43%.
With `CS(=O)(=O)NCC1CCCCN1Cc1cccc(C#N)c1` (centres undefined), the INHIBITION is -92.3%.
Turning to `CC(NC(=O)NCCCc1n[nH]c(N)c1C#N)c1cccc(Cl)c1` (centres undefined), the INHIBITION was 0.414%.
In the case of `CS(=O)(=O)c1ccc(CN2C[C@@H]3CC[C@H]2CN(c2ncccn2)C3)cc1`, the INHIBITION was -136%.
The same measure for `CC(C1CCN(Cc2ccccc2OC(F)F)CC1)N1CCOCC1` (centres undefined): 9.39%; for `Cc1nnc2n1CCN(C(C(=O)NC1CC1)c1ccc(F)cc1)C2` (centres undefined): -127%.
Take `CCO[C@H]1CO[C@@]2(CCCN(Cc3scnc3C)C2)C1`: the INHIBITION is reported as -22.6%.
Regarding `CNc1nc(N2CCN(Cc3ccsc3)C(CCO)C2)nc2c1CCC2` (centres undefined), the INHIBITION is on record as 55.7%.
`CN1CCO[C@@H]2CN(S(=O)(=O)c3cccs3)CC[C@@H]2C1`: the INHIBITION is recorded as -22.2%.
As to `Fc1cccc(N2CCCC3(CN(Cc4nccs4)CCO3)C2)c1` (centres undefined), the INHIBITION was 0.276%.
With `CN(CCc1ccccc1)c1cnn(C)c(=O)c1Br`, the INHIBITION is -12.3%.
With `CCc1c(C)nc2ccccc2c1N1CCC(O)CC1` the figure was 0.854%; with `Cn1cc(-c2nc(C3CCN(CC4CC4)CC3)cc3c2ncn3C)cn1`, -98.2%; with `CSc1ccc(C(CN)N2CCc3sccc3C2)cc1` (centres undefined), 9.08%.
Regarding `O=C1CO[C@@H]2CN(S(=O)(=O)c3ccc(F)cc3)C[C@H]2N1`, the INHIBITION is recorded as -28.2%.
With `CC(CN1CCC(c2ccccc2)CC1)n1cnc2ccccc21` (centres undefined) the figure was 3.15%.
The same measure for `CC(C)(C)c1n[nH]cc1CNCC1CCN(C2CC2)C1` (centres undefined): 52.2%; for `O=C(c1cc(=O)n(-c2ccccc2)[nH]1)N1CCCC(c2ccn[nH]2)C1` (centres undefined): -22.8%.
As for `CCCc1nc(CNCC2CCCN2c2cccnn2)cs1` (centres undefined), the INHIBITION is 37.5%.
As for `c1coc(-c2[nH]c3ncccc3c2CN2CCCOCC2)c1`, the INHIBITION is given as -12.7%.
In the case of `CC(=O)N1CCN(C(=O)c2cc(C(C)C)no2)[C@H]2CS(=O)(=O)C[C@H]21`, the INHIBITION is listed as -67%.
As for `CN(C)C(=O)CN1C(=O)CCC12CCN(Cc1ccc(F)cc1)CC2`, the INHIBITION is -99.9%.
As to `Cc1nc(C(=O)N2CCOCC2)cc(N2CCC(C(N)=O)CC2)n1`, the INHIBITION was -45.2%.
Take `CC(C)(C)c1nnnn1CC(=O)N(CCC#N)c1ccccc1`: the INHIBITION is given as -55.4%.
`Cc1ccc(C(C(=O)NCCN2CCCCCC2)N(C)C)cc1` (centres undefined): the INHIBITION is listed as 58.5%.
The same measure for `Cc1cc(N2CCC(c3ncc[nH]3)CC2)cc(C)n1`: -26.7%.
With `CN(Cc1ccccc1)CC1CC2(CO1)CN(Cc1nccs1)C2` (centres undefined), the INHIBITION is 6.81%.
As to `Cc1cc(C(=O)N2CCC(N3CCNC3=O)CC2)nn1C(C)(C)C`, the INHIBITION is on record as -59.8%.
Consider `Cc1cnn(C2CN(CCOc3cccc(C#N)c3)C2)c1`, for which the INHIBITION is listed as -128%.
Take `CSc1ccc(C(=O)N2CCOCC2c2c(C)n[nH]c2C)o1` (centres undefined): the INHIBITION is on record as -159%.
Turning to `c1ccc(CCNc2cccc(C3CCCNC3)n2)cc1` (centres undefined), the INHIBITION was 66.8%.
With `O[C@H]1CC[C@@H](Cc2cc(-c3ccccn3)on2)O[C@@H]1CNCC1CC1`, the INHIBITION was -70.3%.
As to `Cc1cc(C)n(CC(C)NC(=O)C2(c3ccc(F)cc3)CC2)n1` (centres undefined), the INHIBITION is reported as -44.3%.
For `Cc1nc(CCCNC(=O)Nc2ccc(F)cc2F)n[nH]1`, the INHIBITION is -12.9%.
On to `Cc1cc(NC(=O)N(C)CCN2CCN(c3ccccc3)CC2)on1`, for which the INHIBITION is recorded as -47.3%.
As to `CCOC(=O)N1CCN(c2nc(NCCCO)c3ccccc3n2)CC1`, the INHIBITION was -50.8%.
As for `CC(C)Oc1ccc(C(=O)N2CCCCC2Cn2cccn2)cn1` (centres undefined), the INHIBITION was determined as 64.8%.
As for `CN1CCCN(c2nccc(-c3c[nH]nc3-c3ccncc3)n2)CC1`, the INHIBITION is listed as 66.9%.
The same measure for `CCN(CC)S(=O)(=O)N1CC[C@H](c2ccccc2)[C@@H]2[C@H]1CCCCN2C`: 41.2%; for `CCOCC(=O)NCC(Cc1cccc(F)c1)N1CCCCC1=O` (centres undefined): -88%.
As to `COc1ccccc1CCN1CCCC(CN(C)Cc2c[nH]c(C)n2)C1` (centres undefined), the INHIBITION is 67.4%.
In the case of `CCc1nc(CC(=O)N2CCn3c(C)nnc3C2)cs1`, the INHIBITION is recorded as -18.3%.
With `CCNC(=O)[C@@H]1C[C@@H](N)CN1Cc1ccc2cccc(Cl)c2n1`, the INHIBITION is reported as 31.4%.
For `Cn1nc(COc2cccnc2)c2c1CCN(c1cnccn1)C2`, the INHIBITION is recorded as -72.3%.
For the compound `CC(C)NS(=O)(=O)c1ccccc1CNCc1cccc(O)c1`, the INHIBITION is 26%.
For the compound `Cc1nnc(NCc2ccccc2Cl)c(C#N)c1C`, the INHIBITION was 6.46%.
In the case of `COCC1CN(Cc2ccccn2)Cc2nn(C)cc21` (centres undefined), the INHIBITION is reported as -9.17%.
Consider `O=C(C1CC1)N1CCC2(COCc3cnc(N4CCOCC4)nc32)C1` (centres undefined), for which the INHIBITION is given as -76.2%.
Regarding `c1cnc(NC2COC3(CCN(Cc4ccoc4)CC3)C2)nc1` (centres undefined), the INHIBITION is recorded as -27.7%.
Turning to `O=C(c1csc(I)c1)N1CCc2c(ncn2C2CC2)C1`, the INHIBITION is on record as -41.85%.
As for `COc1cccc(OCCc2nc3c(cc2C(N)=O)CCC3)c1`, the INHIBITION is recorded as -58.5%.
Regarding `CC(C)(C)C(N)C1=NC(=C2N=CN=N2)NO1` (centres undefined), the INHIBITION is reported as -49.9%.
As for `Cc1cnc2n(c1=O)CC(C(=O)NCc1ccccc1Cl)CS2` (centres undefined), the INHIBITION is reported as -88.7%.
With `CCN(Cc1ccccc1)C(=O)CCN1C[C@@H](C(=O)O)[C@H](C2CC2)C1` the figure was -49.1%; with `CC(=O)N(c1ccc(C)cc1)c1nc(CN2CCCCC2C)cs1` (centres undefined), 61.8%.
Turning to `CC(C)(C)OC(=O)NCCc1csc(N2CCCC2)n1`, the INHIBITION is -50.6%.
With `COc1ccc(CN2C[C@@H]3OCCN(CCN(C)C)[C@@H]3C2)cc1` the figure was 66.9%; with `COCC(=O)N1CCC2(COCc3cnc(N4CCOCC4)nc32)C1` (centres undefined), -38%.
For the compound `O=C(NCC(F)F)c1cnc(C2CCCN2)cn1` (centres undefined), the INHIBITION was -41.5%.
In the case of `Cc1nc(NCCCn2cccn2)c2c(n1)c(C)nn2C`, the INHIBITION is -54.6%.
With `CC(C)N1CCC2(CC1)CC(CC(N)=O)c1ccc(F)cc12` (centres undefined), the INHIBITION was -12.3%.
For `CN1CCCCC12CCN(C(=O)c1cccn1C)CC2`, the INHIBITION came to -27%.
In the case of `Cc1nc(COC[C@H]2CCC[C@]23CN(C2CCOC2)CCO3)cs1` (some centres undefined), the INHIBITION is reported as -51.5%.
Consider `COc1cccc(CNCc2c(C(C)C)nn(C)c2N(C)C)c1OC`, for which the INHIBITION is listed as 33.3%.
The same measure for `CCC(=O)N1CCC2(CC1)C(c1cccnc1)CC(=O)N2CCOC` (centres undefined): -104%.
With `Cc1cc2c(cc1NC(=O)NC(C)(C)C)OCO2` the figure was -23.5%; with `Fc1cccc(C(NCc2ncc[nH]2)c2ccccc2)c1` (centres undefined), 69.1%.
